Compounds with a hit are over-represented: about 2.4% of the library has one in this group of screens.
Mcl1 Bid PPI: Mcl-1/Bid binding inhibitors, primary screen, biochemical, TR-FRET, 1536-well; TR-FRET Mcl-1/Bid-Dy647 peptide binding; AID 1021, 2008; inhibition, % at 21.7 µM; 220,000 compounds, 0.97% hits; Induced myeloid leukemia cell differentiation protein Mcl-1 (Homo sapiens), Q07820;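 active = compounds that cut the binding signal by more than half at the single screening dose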;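 also: His-tagged Mcl-1 with europium anti-His antibody binding Bid BH3 peptide; 0% = Mcl-1 plus peptide wells and 100% = peptide-only wells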
Target sequence (Q07820 whole entry, looked up): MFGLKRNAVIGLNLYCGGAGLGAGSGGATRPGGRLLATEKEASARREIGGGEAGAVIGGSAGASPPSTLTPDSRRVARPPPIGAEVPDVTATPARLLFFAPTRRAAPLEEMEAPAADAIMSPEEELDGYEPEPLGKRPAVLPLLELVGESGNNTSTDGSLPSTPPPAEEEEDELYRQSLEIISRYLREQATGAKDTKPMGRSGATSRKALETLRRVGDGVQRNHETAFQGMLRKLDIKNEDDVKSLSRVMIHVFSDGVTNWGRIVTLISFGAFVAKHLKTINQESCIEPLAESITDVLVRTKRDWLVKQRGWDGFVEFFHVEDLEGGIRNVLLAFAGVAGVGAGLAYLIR
Mcl1-Noxa inh: Mcl-1/Noxa binding inhibitors, primary screen, biochemical, TR-FRET, 1536-well. Induced myeloid leukemia cell differentiation protein Mcl-1 (Homo sapiens), Q07820. TR-FRET Mcl-1/Noxa peptide binding, 2 h. inhibition, % at 21.7 µM. 220,000 compounds, 1.5% hits;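 active = compounds that cut the protein-peptide binding signal by more than 50% relative to plate controls in a single-dose test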;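 also: His-tagged Mcl-1 with rhodamine Noxa BH3 peptide and terbium anti-His antibody; 0% = Mcl-1 plus Noxa peptide wells and 100% = peptide-only wells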
Bim-Mcl-1: inhibitors of Bim peptide binding to Mcl-1, primary screen, biochemical, bead-based flow cytometry, multiplex; Induced myeloid leukemia cell differentiation protein Mcl-1 (Homo sapiens), Q07820; Bim peptide-Mcl-1 binding; inhibition, % at 10 µM; 190,000 compounds, 0.1% hits; AID 1009, 2008; in the data active = inhibition above about 40%;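 also: 0% = no compound tracer wells and 100% = peptide blocker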
TNF death inh: inhibitors of TNF-alpha triggered necroptosis, primary screen, cell-based, Jurkat FADD-/-, single concentration; AID 463075, 2010; Jurkat FADD-/- TNF necroptosis rescue, ATP luminescence, 24 h; 0 = TNF only, 100 = no-TNF cells; 220,000 compounds, 0.068% hits; activation (protection from cell death), % at 10 µM;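 active = activation, meaning protection from cell death, of at least 50% relative to plate controls; inactive = activation below 50%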;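 also: necroptosis triggered by 40 ng/mL TNF-alpha added together with compound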
MCL1 BIM primary: inhibitors of MCL1 binding to BIM-BH3, primary screen, biochemical, fluorescence polarization. Induced myeloid leukemia cell differentiation protein Mcl-1 (Homo sapiens), Q07820. inhibition, % at 10.9 µM. AID 2057, 2009. GST-MCL1 / FITC-Bim-BH3 fluorescence polarization. 320,000 compounds, 0.68% hits;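 active = inhibition above the mean inhibition of all tested compounds plus 3 SD, set per campaign, cut at about 40% in these data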;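 also: 0% = DMSO wells and 100% = unlabeled Bim-BH3 peptide control; higher means more loss of mP so more displacement of Bim peptide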
L929 necroptosis: inhibitors of zVAD-triggered necroptosis, primary screen, L929 cells. L929 zVAD necroptosis rescue, ATP luminescence, 24 h; with zVAD 60 µM. viability rescue, % at 10 µM. 220,000 compounds, 0.38% hits. AID 1377, 2008;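 active = activation, scaled between plate controls, above about 75%, limit read from the data; inactive = activation under that limit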;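 also: 0% = zVAD with DMSO and 100% = DMSO alone without zVAD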
Bcl-xL conf: Bcl-xL inhibitors blocking Bim BH3 binding, confirmation, counter-screen for MCL1 inhibitor project, biochemical, fluorescence polarization; shares compounds with MCL1 BIM primary; GST-Bcl-xL / FITC-Bim BH3 peptide FP binding; inhibition, % at 10.9 µM; 1,700 compounds, 54% hits;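 active = inhibition above a cutoff equal to the mean inhibition of all tested compounds plus 3 SD, cut at about 30% in these data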;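 also: 0% = DMSO wells and 100% = unlabeled Bim BH3 control peptide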
Target sequence (Q07817 whole entry, looked up): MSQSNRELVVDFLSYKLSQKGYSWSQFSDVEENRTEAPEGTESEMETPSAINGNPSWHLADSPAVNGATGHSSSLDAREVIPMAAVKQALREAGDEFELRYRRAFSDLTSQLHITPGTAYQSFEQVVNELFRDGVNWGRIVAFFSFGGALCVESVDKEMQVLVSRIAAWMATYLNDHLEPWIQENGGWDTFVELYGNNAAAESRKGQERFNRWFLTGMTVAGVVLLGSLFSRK
MCL1 inh confirm: inhibitors of MCL1 binding to BIM-BH3, confirmation, biochemical, fluorescence polarization, triplicate; shares compounds with MCL1 BIM primary; GST-MCL1 / FITC-Bim-BH3 fluorescence polarization; inhibition, % at 10.9 µM; 1,700 compounds, 61% hits; AID 2168, 2009;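 active = inhibition above the average of all tested compounds plus 3 SD, cut at about 40% in these data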;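 also: 0% = DMSO wells and 100% = unlabeled Bim-BH3 control peptide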
Active calls of the source: *; · = not tested or not shown; + = active, no number.

SMILES	Mcl1 Bid PPI	Mcl1-Noxa inh	Bim-Mcl-1	TNF death inh	MCL1 BIM primary	L929 necroptosis	Bcl-xL conf	MCL1 inh confirm
CCCn1c(CCC(=O)O)nc2cc(S(N)(=O)=O)ccc21	-45	-3	·	2	-7	1	·	·
CSc1ccc(CN(C)CC(=O)NC(C)c2ccccc2)cc1 (stereo not given)	-5	2	1	16	-5	-1	·	·
COc1ccccc1CNC(=O)Cn1cccc1C(=O)c1ccccc1	·	·	·	·	3	·	·	·
NS(=O)(=O)c1cccc(NC(=O)CN2CCc3ccccc32)c1	-33	21	2	0	77*	0	6	0
O=C(NC1CCCC1)C(c1ccccn1)N(C(=O)c1csnn1)c1ccccc1Cl (stereo not given)	·	·	·	·	10	·	·	·
CCOC(=O)Nc1ccc(NCc2ccc(F)cc2)nc1N	·	·	·	·	191*	·	36*	31
CCCCSc1nc(C)nc2c1c(=O)n(C)c(=O)n2C	-13	17	2	-1	-4	1	·	·
Cc1cccc(N2C(=O)c3cccc4cccc(c34)C2=O)c1	·	·	·	·	2	·	·	·
O=C(CCCN1C(=O)/C(=C/c2ccco2)SC1=S)Nc1cccc(C(=O)O)c1	-34	15	·	1	60*	0	29	39
Cc1ccc(NC(=O)CCNC(=O)c2ccco2)cc1	-1	5	-4	2	8	1	·	·
Cc1ccc(NC(=O)CSc2nc3c(c(=O)[nH]2)CCC3)c(C)c1	·	·	·	·	-4	·	·	·
COc1ccc(/C=c2\s/c(=C/C(=O)c3ccc(C)cc3)[nH]c2=O)c(OC)c1	-21	9	0	3	105*	2	88*	97*
O=C(CSc1nnc(CNC(=O)c2cccs2)o1)Nc1ccccc1F	·	·	·	·	8	·	·	·
O=C(COC(=O)Cc1ccc(Br)cc1)NC1CC1	·	·	·	·	3	·	·	·
O=C(Nc1ccc2nc(-c3cccs3)c(-c3cccs3)nc2c1)N1CCOCC1	-2	12	3	-8	9	3	·	·
N#CC1=C(N)C(C#N)(C#N)C(c2cccnc2)C2CN(C(=O)OCc3ccccc3)CC=C12 (stereo not given)	-21	-2	-1	-11	18	-1	·	·
O=C(N/N=C/c1ccoc1)c1cc(O)cc(O)c1	·	·	·	·	43*	·	25	56*
C=CCNC(=O)/C(C#N)=C/c1ccccc1[N+](=O)[O-]	-3	18	-8	-6	51*	-1	26	22
CSc1nc(N(C)CCO)c2sc3nc(-c4ccco4)c4c(c3c2n1)CCC4	93*	103*	8	-6	75*	0	36*	76*
CC(=O)c1cccc(CN2CCc3ccc(NC(=O)C4CCCO4)cc3C2)c1 (stereo not given)	·	·	·	·	4	·	·	·
Cc1ccc(-c2nn(CCC(=O)Nc3cccnc3)c(=O)c3ccccc23)cc1	-2	12	·	-7	85*	0	73*	97*
Cc1c2ccccc2nc2c(F)c(NC(C)C)c(F)c(F)c12	-38	-23	-1	1	139*	0	131*	151*
CCc1ccc(NC(=O)CN(C(=O)N2CCN(CC)CC2)S(=O)(=O)c2ccc(C)cc2)cc1	·	·	·	·	5	·	·	·
NC(=O)Cn1c(=O)n(Cc2ccco2)c(=O)c2c3c(sc21)CCCCC3	-18	64*	-1	-2	77*	0	31*	77*
O=C(c1ccco1)N1CCN(C2=NS(=O)(=O)c3ccccc32)CC1	-17	12	0	-1	-2	0	·	·
SMILES	Mcl1 Bid PPI	Mcl1-Noxa inh	Bim-Mcl-1	TNF death inh	MCL1 BIM primary	L929 necroptosis	Bcl-xL conf	MCL1 inh confirm
C/C(=N\NC(=O)C1(C)CC1(Br)Br)c1cccc(NC(=O)c2ccc(C)o2)c1 (stereo not given)	·	·	·	·	4	·	·	·
O=C(O)c1ccc2c(c1)C(=O)/C(=C/c1ccccc1)C2=O	-20	64*	4	1	92*	·	45*	66*
C=CCn1c(=O)/c(=C/c2cc(OC)c(OC)c(OC)c2)s/c1=C(/C#N)c1nc2ccccc2n1C	-7	19	-1	-11	123*	-2	145*	169*
COc1cccc(=O)c2c(C)n(-c3ccc(C(=O)O)cc3)c(C)c12	-35	19	0	0	91*	0	21	29
O=C1CC(c2ccc(O)c(O)c2)Oc2c1ccc(O)c2O (stereo not given)	-86	106*	·	4	70*	2	20	78*
CSCC(C)N1CCC(n2nccc2NC(=O)CCCc2ccccc2)CC1 (stereo not given)	·	·	·	·	108*	·	99*	119*
CN1c2ccccc2N(C)C1(C)c1ccccc1	39	80*	1	-3	65*	2	74*	101*
Nc1cc(C(=O)O)c(N)c2c1C(=O)c1ccccc1C2=O	-86	96*	·	-14	180*	-2	161*	195*
O=C(Nc1sc2c(c1C(=O)O)CCC2)C(=O)N1CCOCC1	·	·	·	·	32	·	·	·
NC(=O)c1c(NC(=O)C2CC=CCC2C(=O)O)sc2c1CCCCC2 (stereo not given)	·	·	·	·	41*	·	20	20
O=C(O)CNS(=O)(=O)c1c(Cl)cccc1Cl	-14	8	·	2	1	1	·	·
CC(=O)Nc1ccc2nc3c(=O)n(C)c(=O)n(C)c3nc2c1	-21	58*	·	-2	190*	1	146*	190*
O=C1CC(c2ccc3ccccc3c2)NN1 (stereo not given)	·	·	·	·	42*	·	11	36
Cc1oc(/N=C/c2ccccc2O)c(C#N)c1C	-20	·	-3	-1	9	0	·	·
CCN1c2ccccc2N(C)C1(C)c1ccccc1 (stereo not given)	30	85*	2	-4	94*	0	61*	98*
Cc1ccc(-n2ccc(=O)c(C(=O)Nc3ccc(S(=O)(=O)Nc4nccs4)cc3)n2)cc1	·	·	·	·	5	·	·	·
N#Cc1ccc(OCC(=O)NNC(=S)NC2CCCCC2)cc1	·	·	·	·	0	·	·	·

Bioassay records deposited in PubChem by several laboratories.
